From PubChem BioAssay (NCI)
About 79,000 compounds went through this panel and 15% of them were active in at least one assay; those are over-represented in the sample as a whole. Activity calls are given as the source filed them. No stated cut-off is given here; in the data, active means growth inhibition above about 70%; inactive means the rest.

Legend:
[1] = NCI Yeast Anticancer Drug Screen. Data for the rad14 strain (AID 159);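 further: 0% = growth of vehicle-treated control cultures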; details: S. cerevisiae rad14 strain growth inhibition, hits give high values
In short: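 DNA repair-defective yeast, compound-exposed; % growth inhibition derived by comparison with vehicle-treated controls.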

[2] = NCI Yeast Anticancer Drug Screen. Data for the sgs1 mgt1 strain (AID 161);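 further: 0% = growth of cultures given vehicle only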; details: S. cerevisiae sgs1 mgt1 strain, hits give high values
In short: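 Percent growth inhibition was derived by comparing compound-exposed mutant yeast with vehicle-exposed cultures. The strain carries alterations in DNA damage repair.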

[3] = NCI Yeast Anticancer Drug Screen. Data for the CLN2oe strain (AID 163);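 further: 0% = growth of vehicle-only control cultures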; details: S. cerevisiae CLN2oe strain, hits give high values
In short: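 Compounds are applied to yeast harbouring a defined cell-cycle control change; reduced growth compared with vehicle-treated controls gives the value.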

[4] = NCI Yeast Anticancer Drug Screen. Data for the cln2 rad14 strain (AID 165);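 further: 0% = growth equal to vehicle treated cultures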; details: S. cerevisiae cln2 rad14 strain, hits give high values
In short: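 Readout is yeast growth inhibition versus vehicle-treated controls, using a strain with cln2 and rad14 alterations exposed to compound.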

[5] = NCI Yeast Anticancer Drug Screen. Data for the bub3 strain (AID 167); details: S. cerevisiae bub3 mutant strain, hits give high values
In short: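 In this screen, a yeast mutant lacking normal mitotic checkpoint function is challenged with compound. Relative growth versus vehicle gives the inhibition value.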

[6] = NCI Yeast Anticancer Drug Screen. Data for the wt2 strain (AID 169);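 further: 0% = growth of vehicle-treated yeast cultures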; details: S. cerevisiae wt2 strain growth inhibition, hits give high values
In short: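 Against vehicle-treated controls, the growth of yeast exposed to each compound was compared, and the inhibition was recorded.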

[7] = NCI Yeast Anticancer Drug Screen. Data for the mlh1 strain (AID 171);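 further: 0% = growth of vehicle-treated control cultures of the same strain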; details: S. cerevisiae mlh1 strain growth inhibition, hits give high values
In short: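 Measured: yeast growth. Reference: vehicle-treated controls. Organism: strain with a defined alteration affecting DNA damage repair or cell cycle control, treated with compound.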

[8] = NCI Yeast Anticancer Drug Screen. Data for the sgs1 strain (AID 173);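 further: 0% = growth of vehicle-only control cultures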; details: S. cerevisiae sgs1 mutant, hits give high values
In short: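 Each compound was added to cultures of the altered yeast strain. Growth was recorded, and inhibition was derived by comparison with vehicle controls.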

[9] = NCI Yeast Anticancer Drug Screen. Data for the mlh1 rad18 strain (AID 175); details: S. cerevisiae mlh1 rad18 strain growth inhibition, hits give high values
In short: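 Genetically defined yeast (DNA repair-deficient) exposed to compounds; growth inhibition determined relative to vehicle.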

[10] = NCI Yeast Anticancer Drug Screen. Data for the rad18 strain (AID 177); details: S. cerevisiae rad18 mutant growth inhibition, hits give high values
In short: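 Vehicle-treated cultures served as the baseline for scoring compound-induced growth inhibition in DNA-repair-mutant yeast.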

[11] = NCI Yeast Anticancer Drug Screen. Data for the rad52 strain (AID 147);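 further: 0% = growth of vehicle-treated control cultures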; details: S. cerevisiae rad52 mutant growth inhibition, hits give high values
In short: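 The repair-mutant yeast strain was incubated with compounds, then growth was read and inhibition derived relative to vehicle.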

[12] = NCI Yeast Anticancer Drug Screen. Data for the wt1 strain (AID 149);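 further: 0% = growth of vehicle-treated wt1 cultures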; details: S. cerevisiae wt1 strain (SPY 50644) growth inhibition, hits give high values
In short: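 wt1 strain grown with compound or vehicle; inhibition taken from the growth difference.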

[13] = NCI Yeast Anticancer Drug Screen. Data for the rad50EPP+ strain (AID 151);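 further: 0% = growth of vehicle-treated control cultures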; details: S. cerevisiae rad50 mutant strain, hits give high values
In short: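 Vehicle-normalised growth inhibition; rad50EPP+ yeast strain, altered in DNA damage repair, compound-treated.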

[14] = NCI Yeast Anticancer Drug Screen. Data for the mgt1 strain (AID 153); details: S. cerevisiae mgt1 mutant growth inhibition, hits give high values
In short: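 Vehicle-normalized growth inhibition is determined in mgt1 yeast, a strain selected for a defined alteration in DNA repair or cell cycle control.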

[15] = NCI Yeast Anticancer Drug Screen. Data for the rad50 strain (AID 155);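 further: 0% = growth of vehicle-only cultures of the same strain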; details: S. cerevisiae rad50 strain growth inhibition, hits give high values
In short: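 DNA repair mutant yeast, compound exposure, growth read-out; inhibition is taken relative to vehicle.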

[16] = NCI Yeast Anticancer Drug Screen. Data for the mec2-1 strain (AID 157); details: S. cerevisiae mec2-1 strain, hits give high values
In short: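 Mutant yeast (mec2-1) grown with compound; growth inhibition relative to vehicle control reported.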

[17] = at 5.0 µM (retest, dose inferred, filed as 0.5)
[18] = at 50.0 µM (retest, dose inferred, filed as 5.0)

Measured: growth inhibition

O=[N+]([O-])c1cc(Cl)cnc1Br
inactive: [1]; at 11.0 µM 10% | [1]; at 33.0 µM 14% | [1]; at 100.0 µM 31% | [2]; [17] -50% | [2]; [18] -19% | [2]; at 50.0 µM 8.35% | [3]; at 1.2 µM -4% | [3]; at 3.7 µM -1% | [3]; at 11.0 µM 4% | [3]; at 33.0 µM 4% | [3]; at 100.0 µM 8% | [4]; [17] -56% | [4]; [18] -74% | [4]; at 50.0 µM 3.2% | [5]; at 1.2 µM -8% | [5]; at 3.7 µM -10% | [5]; [17] -74% | [5]; at 11.0 µM -6% | [5]; at 33.0 µM -2% | [5]; [18] -70% | [5]; at 50.0 µM -8.3% | [5]; at 100.0 µM 30% | [6]; at 1.2 µM 0% | [6]; at 3.7 µM 1% | [6]; at 11.0 µM 2% | [6]; at 33.0 µM 5% | [6]; at 100.0 µM 20% | [7]; at 1.2 µM 6% | [7]; at 3.7 µM 8% | [7]; at 11.0 µM 6% | [7]; at 33.0 µM 12% | [7]; at 100.0 µM 27% | [8]; at 1.2 µM 14% | [8]; at 3.7 µM 25% | [8]; at 11.0 µM 30% | [8]; at 33.0 µM 40% | [9]; [17] -109% | [9]; [18] -48% | [9]; at 50.0 µM 28.1% | [10]; at 1.2 µM 6% | [10]; at 3.7 µM 10% | [10]; at 11.0 µM 18% | [10]; at 33.0 µM 35%
active: [8]; at 100.0 µM 82% | [10]; at 100.0 µM 87%

CNC(=O)OCc1c(COC(=O)NC)c(-c2ccc(Cl)cc2)n2c1CCC2
inactive: [11]; at 1.2 µM -19% | [11]; at 3.7 µM -31% | [11]; at 11.0 µM -28% | [11]; at 33.0 µM -22% | [11]; at 100.0 µM 69% | [12]; at 1.2 µM -37% | [12]; at 3.7 µM -31% | [12]; at 11.0 µM -43% | [12]; at 33.0 µM -47% | [13]; at 1.2 µM -21% | [13]; at 3.7 µM -23% | [13]; at 11.0 µM -16% | [13]; at 33.0 µM -25% | [13]; at 100.0 µM -26% | [14]; at 1.2 µM -47% | [14]; at 3.7 µM -55% | [14]; at 11.0 µM -49% | [14]; at 33.0 µM -17% | [15]; at 1.2 µM -34% | [15]; at 3.7 µM -42% | [15]; [17] 21% | [15]; at 11.0 µM -40% | [15]; at 33.0 µM -30% | [15]; [18] 11% | [15]; at 50.0 µM 56.3% | [16]; at 1.2 µM -55% | [16]; at 3.7 µM -41% | [16]; [17] 0% | [16]; at 11.0 µM -37% | [16]; at 33.0 µM -36% | [16]; [18] 6% | [16]; at 50.0 µM 44.7% | [2]; [17] 33% | [2]; [18] 69% | [2]; at 50.0 µM 57.5% | [3]; at 1.2 µM -21% | [3]; at 3.7 µM -1% | [3]; at 11.0 µM -9% | [3]; at 33.0 µM -6% | [4]; [17] 30% | [4]; [18] 38% | [5]; at 1.2 µM -53% | [5]; at 3.7 µM -69% | [5]; [17] 36% | [5]; at 11.0 µM -55% | [5]; at 33.0 µM -17% | [5]; [18] 33% | [5]; at 50.0 µM 23% | [6]; at 1.2 µM -31% | [6]; at 3.7 µM -11% | [6]; at 11.0 µM -26% | [6]; at 33.0 µM -10% | [7]; at 1.2 µM -61% | [7]; at 3.7 µM -93% | [7]; at 11.0 µM -67% | [7]; at 33.0 µM 10% | [8]; at 1.2 µM -11% | [8]; at 3.7 µM -28% | [8]; at 11.0 µM -41% | [8]; at 33.0 µM -23% | [9]; [17] 4% | [9]; [18] 5% | [10]; at 1.2 µM -28% | [10]; at 3.7 µM -30% | [10]; at 11.0 µM -53% | [10]; at 33.0 µM -42%
active: [12]; at 100.0 µM 84% | [14]; at 100.0 µM 98% | [15]; at 100.0 µM 97% | [16]; at 100.0 µM 87% | [3]; at 100.0 µM 94% | [4]; at 50.0 µM 84% | [5]; at 100.0 µM 94% | [6]; at 100.0 µM 97% | [7]; at 100.0 µM 98% | [8]; at 100.0 µM 89% | [9]; at 50.0 µM 74.3% | [10]; at 100.0 µM 97%

CC(C)(CCCCC(C)(C)[N+](C)(C)C)[N+](C)(C)C
active: [15]; at 50.0 µM 85.2% | [16]; at 50.0 µM 88.5% | [2]; at 50.0 µM 89.1% | [4]; at 50.0 µM 87.2% | [5]; [18] 98% | [5]; at 50.0 µM 85.5% | [9]; at 50.0 µM 91.5%
inactive: [11]; at 1.2 µM -4% | [11]; at 3.7 µM -6% | [11]; at 11.0 µM -5% | [11]; at 33.0 µM -10% | [11]; at 100.0 µM -1% | [12]; at 1.2 µM -2% | [12]; at 3.7 µM 0% | [12]; at 11.0 µM -1% | [12]; at 33.0 µM -1% | [12]; at 100.0 µM 1% | [13]; at 1.2 µM -3% | [13]; at 3.7 µM -4% | [13]; at 11.0 µM 0% | [13]; at 33.0 µM -1% | [13]; at 100.0 µM -2% | [15]; at 1.2 µM -10% | [15]; at 3.7 µM -18% | [15]; [17] 4% | [15]; at 11.0 µM -25% | [15]; at 33.0 µM -4% | [15]; [18] 54% | [15]; at 100.0 µM -2% | [16]; at 1.2 µM 0% | [16]; at 3.7 µM 1% | [16]; [17] 21% | [16]; at 11.0 µM 0% | [16]; at 33.0 µM 1% | [16]; [18] 42% | [16]; at 100.0 µM -1% | [1]; at 1.2 µM -2% | [1]; at 3.7 µM -2% | [1]; at 11.0 µM -4% | [1]; at 33.0 µM -4% | [1]; at 100.0 µM -2% | [2]; [17] 0% | [2]; [18] 31% | [3]; at 1.2 µM -4% | [3]; at 3.7 µM -2% | [3]; at 11.0 µM 2% | [3]; at 33.0 µM -3% | [3]; at 100.0 µM -1% | [4]; [17] 44% | [4]; [18] 52% | [5]; at 1.2 µM -1% | [5]; at 3.7 µM 0% | [5]; [17] -1% | [5]; at 11.0 µM -1% | [5]; at 33.0 µM 0% | [5]; at 100.0 µM 0% | [6]; at 1.2 µM -2% | [6]; at 3.7 µM -2% | [6]; at 11.0 µM -5% | [6]; at 33.0 µM -5% | [6]; at 100.0 µM -1% | [7]; at 1.2 µM 1% | [7]; at 3.7 µM 1% | [7]; at 11.0 µM 0% | [7]; at 33.0 µM 0% | [7]; at 100.0 µM -1% | [8]; at 1.2 µM -1% | [8]; at 3.7 µM 1% | [8]; at 11.0 µM -2% | [8]; at 33.0 µM 0% | [8]; at 100.0 µM 0% | [9]; [17] 10% | [9]; [18] 35% | [10]; at 1.2 µM -4% | [10]; at 3.7 µM 0% | [10]; at 11.0 µM -2% | [10]; at 33.0 µM -3% | [10]; at 100.0 µM -3%
